# About 83,000 compounds went through this panel and 20% of them were active in at least one assay; those are over-represented in the sample as a whole.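 Testing used 96-well plates and a 48-hour single-concentration exposure. Example: -40 means 40% of the starting cells died.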 Active and inactive are the calls of the source. The calls were made as follows: active = growth percent below 10; inactive = the rest.
# Key:
# Assay in all cases: NCI-60 one-dose screen, 48 h (100 = growth as untreated, 0 = no growth, -100 = all killed)
# Conditions in all cases: 10 µM unless noted
# [1] = test system: DU-145 prostate
# [2] = test system: K-562 leukemia
# [3] = test system: MALME-3M melanoma
# [4] = test system: MDA-MB-231 breast
# [5] = test system: RXF 393 renal
# [6] = test system: SF-268 CNS
# [7] = test system: SF-295 CNS
# [8] = test system: SF-539 CNS
# [9] = test system: UACC-257 melanoma
# [10] = test system: M14 melanoma
Structure (SMILES),growth [1],growth [2],growth [3],growth [4],growth [5],growth [6],growth [7],growth [8],growth [9],growth [10]
Nc1ccc(S(=O)(=O)Nc2cc(F)cc(F)c2)cc1,94.5% (inactive),71.9% (inactive),131% (inactive),90.9% (inactive),20.1% (inactive),130% (inactive),103% (inactive),85.6% (inactive),95.5% (inactive),91.1% (inactive)
COc1cc2ncnc(-n3ncc4cc(NC(=O)Nc5ccc(Cl)c(C)c5)ccc43)c2cc1OC,101% (inactive),90.5% (inactive),82.8% (inactive),98.9% (inactive),99.4% (inactive),102% (inactive),96.9% (inactive),59.7% (inactive),102% (inactive),79.3% (inactive)
COc1cc(-c2cc3cnccc3c3nc(N)c4ccncc4c23)cc(OC)c1OC,62.3% (inactive),24.1% (inactive),59.8% (inactive),42.9% (inactive),8.24% (active),49.4% (inactive),67.3% (inactive),38% (inactive),92.2% (inactive),68.1% (inactive)
O=C(NCCNCCO)c1cc([N+](=O)[O-])cc([N+](=O)[O-])c1O,99.3% (inactive),102% (inactive),107% (inactive),109% (inactive),109% (inactive),102% (inactive),101% (inactive),106% (inactive),103% (inactive),102% (inactive)
COc1cc(-c2nc3c(c(C)nc4c3nnn4-c3ccccc3)c(=O)o2)cc(OC)c1OC,111% (inactive),106% (inactive),104% (inactive),106% (inactive),108% (inactive),98.3% (inactive),104% (inactive),102% (inactive),119% (inactive),98.6% (inactive)
Oc1ccc(N=Nc2ccc(N=Nc3ccccc3)cc2)cc1,49.3% (inactive),-7.03% (active),111% (inactive),54.7% (inactive),98.2% (inactive),36.9% (inactive),8.6% (active),2.09% (active),53% (inactive),26.7% (inactive)
COc1cc(OC)c2c(=O)cc(-c3ccccc3)oc2c1,111% (inactive),98.4% (inactive),97.2% (inactive),97% (inactive),99.8% (inactive),104% (inactive),93.8% (inactive),108% (inactive),97.8% (inactive),
COc1ccc2c(c1)/C(=C1/S/C(=N/c3nnc(C)s3)NC1=O)C(=O)N2Cc1ccc(Br)cc1,41.6% (inactive),34.8% (inactive),68.3% (inactive),53.4% (inactive),49.6% (inactive),36% (inactive),15.4% (inactive),42.7% (inactive),57.4% (inactive),37% (inactive)
CC(=O)OCC1O[C@@H](OC(C)=O)[C@@H](NC(=O)NS(=O)(=O)c2ccccc2)C(OC(C)=O)[C@@H]1OC(C)=O (stereo partly drawn),108% (inactive),94.6% (inactive),103% (inactive),105% (inactive),108% (inactive),100% (inactive),94.4% (inactive),97.2% (inactive),118% (inactive),108% (inactive)
Nc1nc2c(c3ncncc13)C(c1cccc(C(F)(F)F)c1)Cc1ncncc1-2 (stereo not drawn),15.6% (inactive),16.9% (inactive),66.2% (inactive),45% (inactive),6.31% (active),45.8% (inactive),11.9% (inactive),-26.6% (active),67.9% (inactive),11.4% (inactive)
O=C(CCC(=O)N(CCO)CCO)N(CCO)CCO,107% (inactive),96% (inactive),103% (inactive),109% (inactive),113% (inactive),108% (inactive),96.4% (inactive),101% (inactive),101% (inactive),99.5% (inactive)
COc1ccc2cn3c4ccc(O)cc4[nH]c(=O)c3c2c1,11.5% (inactive),13.2% (inactive),41.2% (inactive),23.2% (inactive),2.52% (active),21% (inactive),0.201% (active),-9.1% (active),50.1% (inactive),-2.73% (active)
COc1ccccc1CNCCCN1C(=O)c2ccc3c4c(ccc(c24)C1=O)C(=O)N(CCCNCc1ccccc1OC)C3=O,-81.4% (active),-44.2% (active),-73.6% (active),-13.1% (active),-93.9% (active),-64.4% (active),-56.3% (active),-70.7% (active),-97.9% (active),-61.9% (active)
CCOP1(=O)CC(C)=C(Cl)C(P(=O)(O)O)C1 (stereo not drawn),109% (inactive),101% (inactive),95.1% (inactive),100% (inactive),96% (inactive),109% (inactive),109% (inactive),105% (inactive),87.3% (inactive),
CC(=O)Nc1nc(C)c(C(=O)NNS(=O)(=O)c2ccccc2)s1,135% (inactive),149% (inactive),96.5% (inactive),107% (inactive),110% (inactive),117% (inactive),132% (inactive),101% (inactive),103% (inactive),97.6% (inactive)
CCOC1=C(Cl)C(=O)C(OCC)=C(Cl)C1=O,106% (inactive),82.5% (inactive),103% (inactive),103% (inactive),105% (inactive),107% (inactive),96.4% (inactive),101% (inactive),103% (inactive),110% (inactive)
C#CCCCCCCC[C@@H]1OC(=O)[C@H]([C@@H](C)CC)NC(=O)[C@H]([C@@H](C)CC)NC(=O)CC(=O)[C@@H]1C,106% (inactive),96.5% (inactive),92.9% (inactive),89.9% (inactive),104% (inactive),91.9% (inactive),98.9% (inactive),97.5% (inactive),117% (inactive),93.9% (inactive)
Cc1ccccc1-n1c(C)nc2cc(NC(=O)c3ccc(Cl)cc3)ccc2c1=O,87.6% (inactive),55.8% (inactive),53.5% (inactive),58.4% (inactive),77.7% (inactive),77.8% (inactive),59.7% (inactive),58.2% (inactive),59.7% (inactive),68.7% (inactive)
CSC1=Nc2c(c(C)c(-c3ccccc3)n2CCCCl)C2=NC(=O)CN12,94.8% (inactive),19.3% (inactive),82.8% (inactive),65.2% (inactive),94.7% (inactive),77% (inactive),43.3% (inactive),61.7% (inactive),83.8% (inactive),30.8% (inactive)
COC(=O)c1ccc2[nH]c(O)c(C(=Nc3ccc(N(C)C(=O)CN4CCN(C)CC4)cc3)c3ccc(N)cc3)c2c1,96.8% (inactive),14% (inactive),83.5% (inactive),87.6% (inactive),56.7% (inactive),62.4% (inactive),99.1% (inactive),50.8% (inactive),125% (inactive),88% (inactive)
CCn1cnc(C[C@H](NC(=O)[C@@H](NC(=O)Nc2cc(C(F)(F)F)cc(C(F)(F)F)c2)C(C)(C)C)C(=O)OC)c1,-95.1% [100 µM] (active),-47% [100 µM] (active),-82.5% [100 µM] (active),-93.6% [100 µM] (active),-83.7% [100 µM] (active),-89.2% [100 µM] (active),-88.6% [100 µM] (active),-93.4% [100 µM] (active),-96.2% [100 µM] (active),-90.8% [100 µM] (active)
Nc1ccc(S(=O)(=O)c2ccc(NO)cc2)cc1,89.4% (inactive),91.8% (inactive),144% (inactive),98.3% (inactive),53.7% (inactive),109% (inactive),106% (inactive),76.8% (inactive),106% (inactive),117% (inactive)
COc1cc(OC)cc(-c2ccc(-c3ccc(C(=N)N)cc3)s2)c1,-90.6% (active),-39.8% (active),-80.7% (active),-77% (active),-94.3% (active),-72.2% (active),-88.4% (active),-88.7% (active),-58% (active),-90.5% (active)
CCCCCCNC(=O)Oc1ccc(/C(=C(/C)Cc2ccc(OC)cc2)c2ccc(OCCN3CCCCC3)cc2)cc1,98.9% (inactive),36.8% (inactive),101% (inactive),84.5% (inactive),84.4% (inactive),81.9% (inactive),105% (inactive),91.8% (inactive),88.9% (inactive),84.6% (inactive)
CCn1cc(C(=O)O)c(=O)c2cc(F)c(N3CCN(S(=O)(=O)c4ccc(Cl)cc4)CC3)cc21,31.7% (inactive),21.4% (inactive),23.8% (inactive),41.1% (inactive),13.4% (inactive),22.7% (inactive),3.94% (active),21.7% (inactive),29% (inactive),18.9% (inactive)

# — PubChem BioAssay (NCI)
